From publication PMC9838217, “Structure of SALL4 zinc finger domain reveals link between AT-rich DNA binding and Okihiro syndrome”
Substitutions are numbered along the chain they refer to.

What was measured:
Experiment in all cases: HT-SELEX; high values mean tight binding
Conditions in all cases: protein: recombinant; vector His6-GST; dsDNA, one strand shown
SALL4 ZFC4 WT (HT-SELEX) = biological target: T1, SALL4 ZFC4 WT (HT-SELEX) (Mus musculus, UniProt Q8BX22 870-940)
T1 sequence: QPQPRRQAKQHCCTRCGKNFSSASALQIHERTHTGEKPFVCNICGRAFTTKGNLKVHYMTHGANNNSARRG
Summary of the method: (§1)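 In triplicate selections of up to 6 cycles, purified recombinant mouse SALL4 zinc finger cluster 4 (residues 870–940, 1 µg) was incubated 10 min at room temperature with library DNA (1.5 µg, then 200 ng) in 100 µl of 10 mM Tris–HCl pH 7.5, 50 mM NaCl, poly(dI-dC) and DTT, and complexes were captured on Ni2+ beads, washed and PCR-amplified. Sequencing was done on MiSeq with scanning for 6-mers. The binding signal is each canonical k-mer's read fraction, reported as fold change against the initial random library.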

[1] = biological target: T2, SALL4 ZFC4 R900W (HT-SELEX) (Mus musculus, UniProt Q8BX22 870-940, R900W)
T2 sequence: T1 sequence with R31W
Summary of the method: as §1

[2] = biological target: T3, SALL4 ZFC4 G921D (HT-SELEX) (Mus musculus, UniProt Q8BX22 870-940, G921D)
T3 sequence: T1 sequence with G52D
Summary of the method: as §1

Row | Sequence | binding signal (SALL4 ZFC4 WT (HT-SELEX)) [fold-change vs cycle 0] | binding signal [1] [fold-change vs cycle 0] | binding signal [2] [fold-change vs cycle 0]
1 | CAGCAG | 0.333 ± 0.0334 | 0.387 ± 0.024 | 0.523 ± 0.0543
2 | GGGTGA | 0.483 ± 0.00743 | 0.541 ± 0.0302 | 0.632 ± 0.0295
3 | GAATAC | 1.29 ± 0.026 | 1.41 ± 0.0467 | 1.34 ± 0.07
4 | GATAAC | 1.49 ± 0.117 | 1.52 ± 0.136 | 1.44 ± 0.166
5 | TCTGAA | 1.3 ± 0.0929 | 1.43 ± 0.078 | 1.37 ± 0.111
6 | AAAAAC | 1.45 ± 0.0971 | 1.49 ± 0.0832 | 1.42 ± 0.0693
7 | AGACTC | 0.806 ± 0.0153 | 0.928 ± 0.0387 | 1.01 ± 0.0334
8 | CCTTTA | 1.31 ± 0.0506 | 1.47 ± 0.0755 | 1.33 ± 0.0771
9 | ACATCC | 0.877 ± 0.0368 | 0.969 ± 0.0252 | 0.991 ± 0.0197
10 | CTCCAG | 0.482 ± 0.0297 | 0.584 ± 0.0424 | 0.667 ± 0.0339
11 | GGAGGA | 0.577 ± 0.0578 | 0.669 ± 0.0435 | 0.733 ± 0.0247
12 | ACAGGA | 0.851 ± 0.0194 | 1 ± 0.0486 | 1.01 ± 0.0583
13 | CAGGTC | 0.406 ± 0.041 | 0.487 ± 0.0258 | 0.603 ± 0.0536
14 | AATAGG | 1.27 ± 0.0647 | 1.39 ± 0.0729 | 1.32 ± 0.0667
15 | TCCTCA | 0.899 ± 0.0263 | 1.04 ± 0.0214 | 1.06 ± 0.0234
16 | CAAGTG | 0.7915 ± 0.00346 | 0.902 ± 0.026 | 0.944 ± 0.0555
17 | AAAAAT | 3.83 ± 0.465 | 2.16 ± 0.197 | 1.9 ± 0.223
18 | CGGTCA | 0.331 ± 0.0331 | 0.405 ± 0.0336 | 0.52 ± 0.0692
19 | AGGCAA | 0.538 ± 0.0205 | 0.6566 ± 0.00197 | 0.754 ± 0.0411
20 | AAGTGT | 1.24 ± 0.0333 | 1.35 ± 0.0203 | 1.3 ± 0.0159

Row | Sequence | binding signal (SALL4 ZFC4 WT (HT-SELEX)) [fold-change vs cycle 0] | binding signal [1] [fold-change vs cycle 0] | binding signal [2] [fold-change vs cycle 0]
21 | CCTAAG | 0.941 ± 0.0158 | 1.05 ± 0.0579 | 1.05 ± 0.0419
22 | CGGATA | 0.674 ± 0.0155 | 0.747 ± 0.0235 | 0.823 ± 0.043
23 | ACTTGC | 0.656 ± 0.0276 | 0.723 ± 0.0488 | 0.815 ± 0.0179
24 | CTTCCA | 0.834 ± 0.0174 | 0.975 ± 0.0211 | 1.02 ± 0.0304
25 | ACCTTC | 0.842 ± 0.0201 | 0.982 ± 0.0475 | 1 ± 0.0224
26 | ACAAAG | 1.19 ± 0.0417 | 1.36 ± 0.0499 | 1.3 ± 0.0198
27 | CAAGAC | 0.74 ± 0.0108 | 0.856 ± 0.0182 | 0.905 ± 0.036
28 | CTAACA | 1.32 ± 0.0481 | 1.48 ± 0.0428 | 1.41 ± 0.0893
29 | ATCTGG | 0.78 ± 0.0274 | 0.839 ± 0.0522 | 0.901 ± 0.0524
30 | CTGGTC | 0.403 ± 0.00696 | 0.499 ± 0.0159 | 0.601 ± 0.0523
31 | CGGGAA | 0.362 ± 0.00736 | 0.417 ± 0.0262 | 0.499 ± 0.0534
32 | CTAGAC | 0.775 ± 0.0462 | 0.888 ± 0.0389 | 0.932 ± 0.00894
33 | CTCGAG | 0.462 ± 0.0432 | 0.548 ± 0.0598 | 0.638 ± 0.046
34 | CAGAGC | 0.315 ± 0.0109 | 0.382 ± 0.0231 | 0.524 ± 0.0543
35 | GTCAAC | 0.711 ± 0.0163 | 0.867 ± 0.00955 | 0.934 ± 0.0287
36 | CATGTA | 1.28 ± 0.0897 | 1.37 ± 0.0595 | 1.35 ± 0.123
37 | GGAAAC | 0.775 ± 0.0365 | 0.874 ± 0.0459 | 0.9097 ± 0.00842
38 | GTACAA | 1.14 ± 0.0399 | 1.26 ± 0.0443 | 1.22 ± 0.0489
39 | CACCGA | 0.338 ± 0.00929 | 0.392 ± 0.0114 | 0.523 ± 0.056
40 | AAACCG | 0.532 ± 0.0183 | 0.604 ± 0.0163 | 0.705 ± 0.0593

Row | Sequence | binding signal (SALL4 ZFC4 WT (HT-SELEX)) [fold-change vs cycle 0] | binding signal [1] [fold-change vs cycle 0] | binding signal [2] [fold-change vs cycle 0]
41 | AAGCCA | 0.541 ± 0.0136 | 0.628 ± 0.0233 | 0.751 ± 0.0535
42 | CAATTG | 1.09 ± 0.0289 | 1.247 ± 0.0104 | 1.28 ± 0.0217
43 | CCAGAA | 0.726 ± 0.028 | 0.821 ± 0.0147 | 0.852 ± 0.0285
44 | AACCTT | 1.35 ± 0.0624 | 1.5 ± 0.0445 | 1.39 ± 0.0775
45 | AGTAGC | 0.643 ± 0.0074 | 0.756 ± 0.0367 | 0.856 ± 0.0498
46 | ATATCA | 2.74 ± 0.247 | 2.05 ± 0.0942 | 1.83 ± 0.136
47 | GTCCAA | 0.622 ± 0.0212 | 0.742 ± 0.0519 | 0.828 ± 0.0714
48 | AAGGCA | 0.566 ± 0.0136 | 0.683 ± 0.00728 | 0.777 ± 0.0437
49 | CTGTTA | 1.37 ± 0.0494 | 1.47 ± 0.0717 | 1.39 ± 0.112
50 | ATACAC | 1.31 ± 0.0559 | 1.36 ± 0.0547 | 1.35 ± 0.0583
51 | AGTTTG | 1.14 ± 0.0447 | 1.23 ± 0.039 | 1.22 ± 0.0352
52 | GCACAC | 0.35 ± 0.011 | 0.453 ± 0.0146 | 0.583 ± 0.0993
53 | ATTCAG | 1.31 ± 0.0442 | 1.44 ± 0.0342 | 1.36 ± 0.0925
54 | ACTTTA | 1.93 ± 0.117 | 1.99 ± 0.146 | 1.75 ± 0.227
55 | TTAGAA | 1.97 ± 0.0545 | 2.01 ± 0.0848 | 1.75 ± 0.166
56 | GTCGAA | 0.506 ± 0.0326 | 0.599 ± 0.0193 | 0.7 ± 0.0299
57 | AGCAAG | 0.735 ± 0.0328 | 0.837 ± 0.0375 | 0.888 ± 0.035
58 | ACGAGA | 0.811 ± 0.0345 | 0.922 ± 0.0447 | 0.957 ± 0.0409
59 | CAAGAG | 0.839 ± 0.0412 | 1.03 ± 0.0313 | 1.015 ± 0.00973
60 | CACTAA | 1.22 ± 0.0467 | 1.38 ± 0.0225 | 1.29 ± 0.0518
